In all, about 39,000 compounds went through this assay and about 220 (0.56%) showed activity. This is one part of a sample in which actives are shown more often than they occur.
What follows are compounds tested on Escherichia coli K-12 BW25113 (assay: relative growth (OD600 normalised to plate interquartile mean) (fraction); higher = less growth inhibition, active = 0.2 or less). Settings: 50 µM; LB; incubation time: overnight (16-24 h).
In the case of `CCCCCCCCCCCCC[N+](C)(C)Cc1ccccc1`, the relative growth is reported as 0.0319 (active). With `Cc1noc(C)c1NC(=O)Nc1ccc2c(c1)C(=O)N([C@@H](C)CO)C[C@@H](C)[C@@H](CN(C)S(=O)(=O)c1ccccc1)OCCCC[C@H](C)O2` the relative growth was 0.998 (inactive). With `C[C@H]1CN([C@@H](C)CO)C(=O)c2ccccc2-c2ccccc2CO[C@H]1CN(C)S(=O)(=O)c1ccc(C(F)(F)F)cc1` the relative growth was 1.04 (inactive). For `Cc1ccc(S[C@]2(C(=O)NCCN3CCOCC3)CC(=O)N(C(C)C)[C@@H]2c2ccc(CO)cc2)cc1`, the relative growth was 1 (inactive). `O=C(NCO)c1ccc([N+](=O)[O-])cc1` was tested, and the relative growth was 1.02 (inactive). For `Cc1ccc(S(=O)(=O)N2C[C@@H](O)COC[C@H]3O[C@H](CC(=O)N[C@H]4CCN(Cc5ccccc5)C4)CC[C@@H]32)cc1`, the relative growth was 1.01 (inactive). `C[C@@H]1CCCCO[C@@H](CN(C)C(=O)NC2CCCCC2)[C@@H](C)CN([C@H](C)CO)C(=O)c2cc(NC(=O)C3CCCCC3)ccc2O1` was tested, and the relative growth was 1.02 (inactive). With `Cc1cn([C@H]2C[C@H](N=[N+]=[N-])[C@@H](CO)O2)c(=O)[nH]c1=O` the relative growth was 0.048 (active). For `C[C@H]1CN([C@@H](C)CO)C(=O)c2cc(NC(=O)Cn3cnnn3)ccc2O[C@@H]1CN(C)Cc1ccncc1`, the relative growth was 1.02 (inactive). In the case of `C[C@H](NC(=O)C[C@H]1C=C[C@@H](NC(=O)CN2CCOCC2)[C@H](CO)O1)c1ccccc1`, the relative growth is reported as 1 (inactive). `C[C@H](CO)N1C[C@H](C)[C@@H](CN(C)C(=O)CN(C)C)Oc2ncc(-c3ccc(C(=O)N(C)C)cc3)cc2C1=O` was tested, and the relative growth was 0.975 (inactive). `C[C@H]1CN([C@@H](C)CO)C(=O)Cc2cc(NC(=O)NC3CCCCC3)ccc2O[C@H]1CN(C)S(=O)(=O)c1cn(C)cn1` was tested, and the relative growth was 0.985 (inactive). With `COc1cc2c(cc1OC)C(=O)C(CC1CCN(Cc3ccccc3)CC1)C2.Cl` (stereo not drawn) the relative growth was 0.0489 (active). For `COc1ccc(S(=O)(=O)Nc2ccc3c(c2)C(=O)N([C@@H](C)CO)C[C@@H](C)[C@H](CN(C)S(=O)(=O)c2cn(C)cn2)OCCCC[C@H](C)O3)cc1`, the relative growth was 0.989 (inactive). With `O=C(O)c1cnc(N2CCCC2)nc1` the relative growth was 1.03 (inactive). In the case of `CCCN1C[C@@H](C)[C@H](OC)CN(C)C(=O)c2ccc(NS(=O)(=O)c3cn(C)cn3)cc2OC[C@@H]1C`, the relative growth is reported as 1 (inactive). In the case of `C[C@H]1CN([C@@H](C)CO)C(=O)Cc2cc(NC(=O)Nc3ccc4c(c3)OCO4)ccc2O[C@H]1CN(C)S(=O)(=O)c1cn(C)cn1`, the relative growth is reported as 0.835 (inactive). With `CCC(NC(C)C)C(O)c1ccc(O)c(O)c1.CS(=O)(=O)O` (stereo not drawn) the relative growth was 1.04 (inactive). In the case of `Oc1c(Cl)cc(Cl)c(Cl)c1Cc1c(O)c(Cl)cc(Cl)c1Cl`, the relative growth is reported as 0.0546 (active). For `Cc1cc(C(=O)Nc2cccc3c2O[C@@H](CN(C)S(=O)(=O)c2ccccc2)[C@H](C)CN([C@@H](C)CO)C3=O)n(C)n1`, the relative growth was 1.01 (inactive). With `C[C@H]1CN([C@@H](C)CO)C(=O)c2cc(NC(=O)CCCCCC(=O)Nc3ccccc3N)ccc2O[C@H]1CN(C)S(=O)(=O)c1cn(C)cn1` the relative growth was 1.01 (inactive). For `COc1ccc(Cc2cnc(N)nc2N)cc1OC`, the relative growth was 0.0502 (active). `c1ccc(-c2ccnc(-c3cc(-c4ccccc4)ccn3)c2)cc1` was tested, and the relative growth was 0.99 (inactive). For `CON=C(C(=O)NC1C(=O)N2C(C(=O)OCOC(=O)C(C)(C)C)=C(C=Cc3scnc3C)CSC12)c1csc(N)n1` (stereo not drawn), the relative growth was 0.0492 (active). With `C[C@@H]1CCCCO[C@H](CN(C)Cc2ccccc2)[C@@H](C)CN([C@H](C)CO)C(=O)c2cc(NC(=O)C3CCCCC3)ccc2O1` the relative growth was 0.995 (inactive). With `C[C@H](CO)N1C[C@H](C)[C@H](CN(C)S(=O)(=O)c2cccs2)Oc2ncc(-c3cccc(F)c3)cc2C1=O` the relative growth was 0.97 (inactive). `CC1COc2c(N3CCN(C)CC3)c(F)cc3c(=O)c(C(=O)O)cn1c23` (stereo not drawn) was tested, and the relative growth was 0.0447 (active). For `C[C@H](CO)N1C[C@H](C)[C@@H](CN(C)S(=O)(=O)c2ccccc2)OCCCC[C@H](C)Oc2ccc(NS(=O)(=O)c3cn(C)cn3)cc2C1=O`, the relative growth was 0.993 (inactive). In the case of `N[C@@H]1CC[C@@H](c2ccc(Cl)c(Cl)c2)c2ccccc21`, the relative growth is reported as 0.0794 (active). With `CCN1CCN(c2ccc(Nc3cc(N(C)C(=O)Nc4c(Cl)c(OC)cc(OC)c4Cl)ncn3)cc2)CC1` the relative growth was 0.975 (inactive). In the case of `C[C@@H]1CN([C@H](C)CO)C(=O)Cc2cc(NC(=O)C3CCCCC3)ccc2O[C@H]1CN(C)Cc1ccc(C(=O)Nc2ccccc2N)cc1`, the relative growth is reported as 0.979 (inactive). For `C[C@H](CO)N1C[C@H](C)[C@@H](CN(C)CC2CC2)Oc2c(NS(=O)(=O)c3cn(C)cn3)cccc2C1=O`, the relative growth was 0.999 (inactive). `C[C@@H]1CN([C@@H](C)CO)C(=O)c2cc(NS(=O)(=O)c3cn(C)cn3)ccc2O[C@H]1CN(C)S(C)(=O)=O` was tested, and the relative growth was 1.02 (inactive). For `CC[N+](C)(CC)Cc1ccccc1`, the relative growth was 0.993 (inactive). With `CN[C@@H]1[C@@H](O[C@H]2O[C@H](CO)[C@@H](N)[C@H](O)[C@H]2O)O[C@H]2C[C@@H](N)[C@H](O[C@H]3[C@H](O)[C@@H](O)[C@H](N)C[C@@H]3N)O[C@@H]2[C@@H]1O` the relative growth was 0.978 (inactive). `C/C=C\C1=C(C(=O)O)N2C(=O)[C@H](NC(=O)[C@@H](N)c3ccc(O)cc3)[C@@H]2SC1` was tested, and the relative growth was 0.912 (inactive). With `O=P(O)(O)CN(CCN(CP(=O)(O)O)CP(=O)(O)O)CP(=O)(O)O` the relative growth was 0.926 (inactive). For `CON=C(C(=O)N[C@@H]1C(=O)N2C(C(=O)O)=C(CSc3nc(=O)c(O)nn3C)CS[C@H]12)c1csc(N)n1`, the relative growth was 0.0335 (active). `COc1ccc(NC(=O)Nc2ccc3c(c2)C(=O)N([C@@H](C)CO)C[C@H](C)[C@H](CN(C)C(=O)Nc2ccc(OC)cc2)OCCCC[C@H](C)O3)cc1` was tested, and the relative growth was 0.996 (inactive). For `C[C@@H]1CN([C@@H](C)CO)C(=O)CCCn2nncc2CO[C@@H]1CN(C)C(=O)c1ccc(N2CCN(C)CC2)cc1`, the relative growth was 0.987 (inactive). `Cc1noc(C)c1NC(=O)N(C)C[C@H]1Oc2ccc(NS(=O)(=O)c3cn(C)cn3)cc2C(=O)N([C@H](C)CO)C[C@H]1C` was tested, and the relative growth was 0.989 (inactive). In the case of `C[C@H]1CN([C@@H](C)CO)C(=O)c2cc(NC(=O)CCCCCC(=O)Nc3ccccc3N)ccc2O[C@H]1CN(C)CC1CCCCC1`, the relative growth is reported as 0.97 (inactive). With `C[C@H]1CN([C@@H](C)CO)S(=O)(=O)c2ccc(C3=CCCCC3)cc2O[C@H]1CN(C)Cc1cncnc1` the relative growth was 1.02 (inactive). With `CS(=O)(=O)Nc1cccc(C2=NN(c3nc(-c4ccccc4)c4cc(Cl)ccc4n3)[C@H](c3ccco3)C2)c1` the relative growth was 1 (inactive). With `CN(C)c1cc(NC(=O)CNC(C)(C)C)c(O)c2c1C[C@H]1C[C@H]3[C@H](N(C)C)C(=O)[C@@H](C(N)=O)C(=O)[C@@]3(O)C(=O)[C@H]1C2=O` the relative growth was 1.01 (inactive). In the case of `C[C@H](CO)N1C[C@H](C)[C@H](CN(C)C(=O)Nc2ccc(F)cc2)OCCCC[C@H](C)Oc2ccc(NC(=O)C3CCOCC3)cc2C1=O`, the relative growth is reported as 0.981 (inactive). With `NC(C(=O)NC1C(=O)N2C(C(=O)O)=C(Cl)CSC12)c1ccccc1` (stereo not drawn) the relative growth was 0.0491 (active). For `C=CCC[C@H](Cc1ccc(F)cc1)C(=O)O[C@@H](CNC(=O)[C@@H](CC=C)CC(=O)N(CCO)Cc1ccccc1)c1ccccc1`, the relative growth was 1.07 (inactive). With `COc1ccc(S(=O)(=O)Nc2cccc3c2O[C@@H](CN(C)S(=O)(=O)c2ccc(OC)cc2)[C@H](C)CN([C@@H](C)CO)C3=O)cc1` the relative growth was 1.01 (inactive). `COC(=O)C1=C[C@@H](O)[C@@H](O)[C@H](O[C@@H]2O[C@H](COC(=O)/C=C/c3ccccc3)[C@@H](O)[C@H](O)[C@H]2O)C1` was tested, and the relative growth was 0.984 (inactive). `Fc1cccc2c(Cl)ccnc12` was tested, and the relative growth was 0.976 (inactive). `CCCCCCCCCCCCCCCC(=O)OC[C@H](NC(=O)C(Cl)Cl)[C@H](O)c1ccc([N+](=O)[O-])cc1` was tested, and the relative growth was 0.604 (inactive). In the case of `CCOC(=O)c1c(C)cc(O)c(C=O)c1O`, the relative growth is reported as 0.0424 (active). With `Cc1noc(C)c1NC(=O)N(C)C[C@@H]1OCCCC[C@@H](C)Oc2ccc(NC(=O)Cc3ccccc3)cc2C(=O)N([C@@H](C)CO)C[C@H]1C` the relative growth was 0.958 (inactive). With `Cc1noc(C)c1S(=O)(=O)Nc1ccc2c(c1)CC(=O)N([C@H](C)CO)C[C@@H](C)[C@H](CN(C)Cc1ccncc1)O2` the relative growth was 0.995 (inactive). With `COC1C(OC(N)=O)C(O)C(Oc2ccc3c([O-])c(NC(=O)c4ccc(O)c(CC=C(C)C)c4)c(=O)oc3c2C)OC1(C)C.[Na+]` (stereo not drawn) the relative growth was 0.701 (inactive). With `Cc1noc(C)c1S(=O)(=O)Nc1ccc2c(c1)C(=O)N([C@@H](C)CO)C[C@H](C)[C@@H](CN(C)Cc1ccccc1)O2` the relative growth was 0.968 (inactive). For `Cc1noc(C)c1NC(=O)Nc1cccc2c1O[C@@H](CN(C)Cc1ccc(Oc3ccccc3)cc1)[C@H](C)CN([C@H](C)CO)C2=O`, the relative growth was 0.995 (inactive). With `CS(=O)(=O)NC[C@@H]1OC[C@@H]2CCN(C(=O)c3ccnnc3)C[C@@H]21` the relative growth was 1.02 (inactive). With `Cc1cc(C2CCCCC2)n(O)c(=O)c1.NCCO` the relative growth was 0.0534 (active). With `COc1cccc(OCc2ccc(Cn3nc(NC(=O)NCc4ccccc4OC)c4ccccc43)cc2)c1` the relative growth was 1.03 (inactive). For `COc1cc(Cc2cnc(N)nc2N)cc(OC)c1OC`, the relative growth was 0.044 (active). With `C[C@@H]1CN([C@H](C)CO)C(=O)c2cc(NC(=O)Cn3cnnn3)ccc2O[C@@H]1CN(C)Cc1ccncc1` the relative growth was 1.01 (inactive).
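Also: Wild-type cells incubated without shaking, value is the mean of two biological replicates.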
